PubChem BioAssay AID2102 (Southern Research Specialized Biocontainment Screening …, 2009)
In all, about 1,100 compounds went through this assay and about 210 (19%) were called active. Only a sample is shown. Potency and affinity values are given separately. Unmarked numbers belong to inactive results. The rule behind the calls is not given here.

assay: cell viability loss from selected hits – cytotoxicity control for SV40 T antigen inhibitor project, dose response (AID 2102); settings: Host cell viability cytotoxicity counter-screen; series mostly up to 50 µM; viability: at the top concentration;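 note: cells exposed to compounds for 72 hours; 100% = mean of untreated cell control wells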

SMILES | viability [%]
Oc1ccc(/C=N/Nc2ccc(Cl)nn2)cc1O | 82.1
COc1cc(/C=N/Nc2ccccn2)ccc1O | 81.3
C=CCNC(=S)NNC(=O)c1cc(O)ccc1O | 107
CCOc1cc(C(c2c(O)nc(SC)[nH]c2=O)c2c(O)nc(SC)[nH]c2=O)ccc1O | 116
Cc1ccc(CNc2ccc(N3CCOCC3)cc2)cc1 | 98.8
CCOc1ccc(NCc2nnc(SCC(=O)Nc3cc(C)on3)n2-c2ccc(OC)cc2)cc1 | 84.5
COc1ccc(CNc2ccc(N3CCOCC3)cc2)cc1 | 93.2
CC(=O)N1CCN(c2ccc(NCc3ccc(C)s3)cc2)CC1 | 86.7
Cc1cc(C)n(CCc2nc(-c3ccco3)cs2)n1 | 85.3
Nc1ccc(-c2nc3c(Cl)c(N)ccc3[nH]2)cc1 | 126
Nc1ccc2nc(CCCCCCc3nc4ccc(N)cc4[nH]3)[nH]c2c1 | 111
CC(C)C(C(=O)O)N1C(=O)/C(=C/C=C/c2ccco2)SC1=S (stereo not given) | 123
O=C1NC(=NCc2ccccc2)S/C1=C/c1ccc(O)cc1 | 89.2
C/C(=N/NC(=O)CSc1nc2ccccc2n1C)c1ccc(O)cc1 | 92.7
COc1ccc(NC2CCCN(C(=O)CCCn3cncn3)C2)cc1 (stereo not given) | 112
O=C1NC(=O)/C(=C/c2ccc(O)cc2)S1 | 101
O=C(O)Cc1c[nH]c2cccc(O)c12 | 92.2
O=C(CCc1ccc(O)c(O)c1)N/N=C/c1cc2c(cc1[N+](=O)[O-])OCO2 | 91.3
COc1ccc(CC(=O)N/N=C(\C)CC(=O)Nc2ccc(N(C)C)cc2)cc1OC | 126
COc1ccc(/C=N/NC(=O)CCc2n[nH]c(=O)[nH]c2=O)cc1O | 105
COc1cc(/C=C2\C(=O)NN(c3ccccc3)C2=O)ccc1OCC(N)=O | 104
O=S1(=O)N=C(Nc2ccc(O)cc2)c2ccccc21 | 115
Cc1nnc(Nc2ccc(O)cc2)[nH]c1=O | 110
CCOc1cc(/C=N/NC(=O)CCc2n[nH]c(=O)[nH]c2=O)ccc1O | 99.8

SMILES | viability [%]
C=CCn1c(SCC(=O)c2ccc(O)c(O)c2)nnc1-c1cccnc1 | 121
CCOC(=O)CNc1c(-c2ccc(O)cc2)nc2ccccn12 | 90.2
O=C(Nc1cccc(N2C(=O)C=CC2=O)c1)c1cccs1 | 110
COc1cc(/C=N/N=C(\N)c2nonc2N)ccc1O | 115
COc1cc(C=C2C(=O)c3ccccc3C2=O)ccc1O | 121
COc1cc(-c2cc(=O)c3c(O)c(OC)c(OC)c(O)c3o2)ccc1O | 97.4
O=C(CC(=O)N/N=C/c1ccc(O)cc1)N/N=C/c1ccc(O)cc1 | 98.6
O=C(N/N=C/c1ccc(O)c(O)c1)N/N=C/c1ccc(O)c(O)c1 | 98.8
Oc1ccc(Nc2nc(Cl)nc(NCc3ccco3)n2)cc1 | 97.5
CCOc1cc(-c2ccc(N)c(OCC)c2)ccc1N | 84.3
Nc1cc(C(=O)O)ccc1Nc1ccccc1 | 88
Oc1ccc(-c2cn3c(n2)SCC3)cc1O | 101
COc1cc(/C=C/C(=O)OCC(=O)Nc2ccc(S(N)(=O)=O)cc2)ccc1O | 107
Nc1ccc2nc(CCCO)[nH]c2c1 | 125
COc1cc(/C=N/NC(=O)c2cccc([N+](=O)[O-])c2)ccc1O | 120
COc1cc(C=C(C(C)=O)C(C)=O)ccc1O | 103
O=c1ccc2cc(O)c(O)cc2o1 | 96.9
O=C(Nc1ccc(O)cc1)/C(=C\c1ccncc1)NC(=O)c1ccccc1 | 110
Cc1nnc(N/N=C/c2c(O)n(-c3cccc(C(F)(F)F)c3)c(=O)c3ccccc23)[nH]c1=O | 89.5
COc1ccc(-c2cc(=O)oc3c(O)c(O)ccc23)cc1 | 102
O=C1CCCC/C1=C\Nc1ccc(O)cc1 | 97.2
O=c1cc(CN2CCN(Cc3ccccc3)CC2)c2ccc(O)c(O)c2o1 | 90.2
Oc1cnn(-c2ccccc2)c1 | 112
Nc1cc(CN2C(=O)c3ccccc3C2=O)cc(Cl)c1O | 94.5

SMILES | viability [%]
COc1cc(/C=N/Nc2ccnc(=O)[nH]2)ccc1O | 109
COc1ccc(NC2CCCN(C(=O)c3ccc(OC)cc3OC)C2)cc1 (stereo not given) | 85.2
COc1ccc(NC2CCCN(C(=O)CCn3cccn3)C2)cc1 (stereo not given) | 97.3
COc1cc(/C=N/NC(=O)c2c(-c3ccccc3)noc2C)ccc1O | 88.4
C/C(CC(=O)Nc1ccc2ccccc2c1)=N\NC(=O)c1ccc(O)c(O)c1 | 97.8
O=C(Nc1ccc(O)cc1)C1CC=CCC1 (stereo not given) | 94
CC(C)C(=O)c1ccc(O)c(O)c1 | 90.9
Cc1ccc(S(=O)(=O)N2CCN(CC(=O)N/N=C\c3ccc(O)c(O)c3)CC2)cc1 | 115
CCCSc1nc(O)c(C(c2ccc(OC)c(O)c2)c2c(O)nc(SCCC)n(C)c2=O)c(=O)n1C | 104
COc1cc(Cn2nnc3ccccc32)ccc1O | 91
Cc1ccc2c(c1C)NC(C(=O)O)C1CC=CC21 (stereo not given) | 111
CC(/C=N/n1c(-c2n[nH]c3c2CCC3)n[nH]c1=S)=C\c1ccco1 | 92.1
Nc1nc(-c2cccs2)c(NC(=O)c2ccccc2)s1 | 99.8
O=C1CNC(=S)N1CCc1ccc(O)c(O)c1 | 106
N#CC1=C2SCN(Cc3ccco3)CN2C(=O)CC1c1ccc(Cl)cc1 (stereo not given) | 98.5
O=C(CSc1nc2ccccc2o1)N/N=C/c1ccc(O)c(O)c1 | 90.5
Cc1cc(SCC(=O)N/N=C/c2ccc(O)c(O)c2)nc2ccccc12 | 86.3
CCn1c(/C=C/c2ccc(O)c(O)c2)nc2ccccc2c1=O | 85.1
O=C(N/N=C/c1ccc(O)c(O)c1)c1cc(-c2ccccc2)nc2ccccc12 | 99.2
O=C1ON=C(c2ccccc2)/C1=C/c1ccc(O)c(O)c1 | 107
O=C1C=CC(=O)N1c1ccc(O)cc1 | 104
Cc1nc(Cl)cc(N/N=C/c2ccc(O)cc2)n1 | 96.5
CCOc1ccc(N2Nc3n[nH]c(N)c3N2)cc1 | 94.2
Cc1c(NC(=O)CN2CCN(c3ccc(O)cc3)CC2)c(=O)n(-c2ccccc2)n1C | 96.2

SMILES | viability [%]
O=C1CC(N2CCN(c3ccc(O)cc3)CC2)C(=O)N1Cc1cccs1 (stereo not given) | 94.6
Cc1nc2ccc(N=NN(C)C)cc2[nH]1 | 96.2
O=C(Cn1c(=O)oc2ccccc21)Nc1n[nH]c(=S)s1 | 96.6
Cc1cc(C)c2c(CCl)cc(=O)oc2c1 | 86.8
CCSS(=O)(=O)c1cccc2cccnc12 | 92.4
O=C1/C(=C/c2ccncc2)SC(=S)N1Nc1ccccc1 | 102
CCc1cc2c(Nc3ccc(O)cc3)nc(C)nc2s1 | 95.3
O=C(C1CC1)N1CCN(c2ccc(O)cc2)CC1 | 103
O=C(CCC(=O)N1CCN(c2ccc(O)cc2)CC1)c1cccs1 | 98.9
Cc1cc(NC(=O)CN2CCN(c3ccc(O)cc3)CC2)no1 | 95.5
O=C(c1ccc2ncsc2c1)N1CCN(c2ccc(O)cc2)CC1 | 103
CCOC(=O)N1CCN(c2ccc(O)cc2)CC1 | 97
COc1ccc(N2CCN(C(=O)CN(c3ccccc3)S(C)(=O)=O)CC2)cc1 | 89.1
CNC(=O)c1ccc(-c2sc3nc(N4CCOCC4)c4c(c3c2N)CC(C)(C)OC4)o1 | 92.8
CN1CC(C(=O)O)Cc2c1ccc1ccccc21 (stereo not given) | 108
COc1cc(C(=O)Nc2ccc(O)cc2)ccc1OC(C)=O | 102
CN(C)c1ccc(NC(N)=S)cc1 | 99.6
COc1cc(/C=N/NC(=O)c2cccc(S(=O)(=O)N3CCCC3)c2)ccc1O | 108
Cc1nc(-c2ccc(O)c(O)c2)cs1 | 103
Cc1ccc(S(=O)(=O)Nc2nc(C)cc(N/N=C/c3ccc(O)cc3)n2)cc1 | 88.8
CCOc1cc(/C=C2\SC(=O)N=C2N)ccc1O | 109
Nc1nc2ccc(N3CCOCC3)cc2s1 | 109
COc1cc(C(=O)Nc2ccc(N(C)C)cc2)cc(OC)c1OC | 99.2
Oc1ccc(-c2csc(Nc3ccccn3)n2)cc1O | 113

SMILES | viability [%]
CN(C)c1ccc(Nc2nc(-c3cccnc3)cs2)cc1 | 91.9
CC(=O)c1cccc(S(=O)(=O)N2CCCC(c3nc(-c4ccc(C)o4)no3)C2)c1 (stereo not given) | 86.5
CC(C)c1ccc(S(=O)(=O)N2CCN(CCC(=O)Nc3ccc(N(C)C)cc3)CC2)cc1 | 84.7
Cc1cc(C)nc(SCc2cc(=O)c(OC(=O)c3ccc(S(=O)(=O)N4CCCC4)cc3)co2)n1 | 83.3
Nc1nc(-c2ccco2)cs1 | 116
Cc1ccsc1/C=N/n1c(-c2cccnc2)n[nH]c1=S | 86.5
COc1cc(/C=N/NC(=O)c2ccoc2C)cc(OC)c1O | 92.3
O=C(CCN1C(=O)/C(=C\c2ccco2)SC1=S)Nc1ccc(C(=O)O)c(O)c1 | 107
O=C(CCN1C(=O)/C(=C/c2ccco2)SC1=S)Nc1ccc(C(=O)O)c(O)c1 | 98.7
COc1cc(/C=N/NC(=O)CSc2ccccn2)ccc1O | 97.3
Cc1ccc(NC(=O)CN2C(=O)N/C(=C\c3cccn3-c3cccc(C(=O)O)c3)C2=O)cc1 | 105
CN(C)c1ccc(N2C(=O)CC(Nc3ccc(N4CCOCC4)cc3)C2=O)cc1 (stereo not given) | 111
Oc1ccc(/C=N/Nc2nccnc2Cl)cc1 | 88.3
Cc1cc(O)ccc1N/C=C1\CCCC1=O | 106
O=c1c2c([N+](=O)[O-])cc([N+](=O)[O-])cc2sn1Cc1ccccc1 | 90
CC1(C)N([O-])c2cc([N+](=O)[O-])ccc2[N+]1=O | 105
Cn1c(SCC(=O)c2ccc(O)c(O)c2)nnc1-c1cccs1 | 103
O=c1cc(-c2ccc(Br)cc2)[nH][nH]1 | 106
O=C(NC(=S)Nc1ccc(O)cc1)c1ccccc1Cl | 112
COc1cc(/C=N/Nc2nc3ccccc3[nH]2)cc(OC)c1O | 86.2
Nc1ccc2nc(CCCCCCCCc3nc4ccc(N)cc4[nH]3)[nH]c2c1 | 91
O=c1c2ccccc2sn1-c1nccs1 | 80
Cc1ccnc(-n2sc3ccccc3c2=O)n1 | 103
COc1ccc(/C=N/NC(=O)c2ccoc2C)cc1O | 123
